“And” between values parts separate entries of the source, which are not always exact repeats. Identical values can stand only once. Among all 430,000 compounds or so, about 2,600 (0.6%) were called active. The full list was thinned out, with actives kept by preference. A number with no mark means an inactive call. Rule as the data show it: active = inhibition mostly above about 37% (no sharp cut-off); inactive = mostly below about 20%.
tested on: PriA–SSB C-terminal tail interaction (Klebsiella pneumoniae); assay: blocks PriA binding to SSB C-terminal tail, primary screen, biochemical, AlphaScreen (AID 1272365); conditions: AlphaScreen SSBct-PriA binding, biotinylated peptide; at 33 µM, hits give high values;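 also: plate controls were negative control peptide for no effect and reference peptide for full effect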

Q: `Cc1cc(-c2csc(Nc3ccccn3)n2)c(C)o1` was tested. Which inhibition did it give?
A: Its inhibition is 2%.

Q: `CSc1ccc(-c2ccccn2)nn1` was tested. Which inhibition did it give?
A: Its inhibition is 148% (active).

Q: With `Cc1ccccc1C(=O)NCC(c1ccco1)N1CCc2ccccc21` (stereo unspecified) as the compound, how does the inhibition read?
A: Its inhibition is -7.16%.

Q: Which inhibition does the source give for `COc1cc2nc(SCc3cc(=O)n4cc(Cl)ccc4n3)n3nc(C)nc3c2cc1OC` here?
A: Its inhibition is -5%.

Q: How did the inhibition turn out when `O=C(CCN1CCOCC1)N1N=C(c2ccccc2)CC1c1cccc([N+](=O)[O-])c1` (stereo unspecified) was run?
A: The inhibition was 8%.

Q: For `CS(=O)(=O)N1CCC(CNC(=O)c2cc3ccccc3o2)CC1`, which inhibition is on record?
A: The inhibition was -23%.

Q: How did the inhibition turn out when `CN(C)[C@@H](CNC(=O)C(=O)Nc1ccc(F)c(Cl)c1)c1ccco1` was run?
A: Its inhibition is -17%.

Q: Which inhibition does the source give for `CC(=O)Nc1nnc(Cc2ccc(F)cc2)o1` here?
A: The inhibition was 1%.

Q: With `O=C(NCC(c1ccco1)N1CCc2ccccc21)C(=O)Nc1ccccc1[N+](=O)[O-]` (stereo unspecified) as the compound, how does the inhibition read?
A: The inhibition was 42% (active).

Q: How did the inhibition turn out when `COc1ccc(-c2nnc(NC(=O)c3ccc(SC)cc3)o2)cc1` was run?
A: The inhibition was -3%.

Q: How did the inhibition turn out when `CC1(C)C(=O)NCCN1C(=O)Cc1ccc2c(c1)OCO2` was run?
A: The inhibition was -2% and -8%.

Q: `CC1(C)N=C(c2ccccn2)C(C)(C)N1O` was tested. Which inhibition did it give?
A: The inhibition was -5.91%.

Q: Which inhibition does the source give for `O=C(Oc1cccc(Oc2ccccc2)c1)N1CCCCC1` here?
A: The inhibition was -33%.

Q: How did the inhibition turn out when `Cn1cccc1CN(Cc1cccs1)C(=O)c1ccccc1S(=O)(=O)C(F)F` was run?
A: Its inhibition is 20%.

Q: `COc1cc(NC(=O)Cc2c(C)noc2C)ncn1` was tested. Which inhibition did it give?
A: The inhibition was -19%.

Q: `COc1ccc(NC(=O)Nc2nnc(SCC(=O)Nc3cccc([N+](=O)[O-])c3)s2)cc1` was tested. Which inhibition did it give?
A: The inhibition was -16%.

Q: With `COCCOCc1ccc(O)c2ncccc12` as the compound, how does the inhibition read?
A: The inhibition was 114% (active).

Q: Which inhibition does the source give for `COc1cccc(OC)c1C(=O)N1CCN(Cc2cccnc2)CC1` here?
A: The inhibition was 49% (active).

Q: For `CC(C)(CC(=O)NCc1ccc(F)cc1)CC1=NS(=O)(=O)c2ccccc2N1`, which inhibition is on record?
A: The inhibition was -14%.

Q: `Cc1cc(-c2nnc(NC(=O)c3ccc(C(=O)c4ccccc4)cc3)o2)nn1C` was tested. Which inhibition did it give?
A: Its inhibition is 3%.

Q: With `CCN(CC)CCOc1ccc2c(c1)C(=NNC(=O)c1ccccn1)c1cc(OCCN(CC)CC)ccc1-2` as the compound, how does the inhibition read?
A: The inhibition was 42.9% (active).

Q: `CS(=O)(=O)N1CCN(C(=O)c2cnn3c2OCCC3)CC1` was tested. Which inhibition did it give?
A: The inhibition was 6%.

Q: How did the inhibition turn out when `CC(=NNC(=O)c1ccc(F)cc1)c1ccccn1` was run?
A: The inhibition was -1.36%.

Q: `Cc1ccc(OCc2ccc(-c3nc(C#N)c(N4CCCCCC4)o3)o2)cc1` was tested. Which inhibition did it give?
A: The inhibition was 39.5%.

Q: For `COc1ccc(N2CCN(c3ccc([N+](=O)[O-])nc3)CC2)cc1`, which inhibition is on record?
A: The inhibition was 3.99%.

Q: Which inhibition does the source give for `CCc1nc2ccccc2c(=O)n1N=Cc1ccc(OC)cc1` here?
A: The inhibition was 4.76%.

Reference: PubChem BioAssay AID1272365 (Small Molecule Screening Facility, UW Madison, 2018)
